# Out of some 69,000 compounds screened, about 1,000 (1.4%) showed an effect of 50% or more. For the sample, strong results were picked, then their nearest neighbours and some compounds at random.
# Test system: Leishmania donovani
# Test: Leishmania intramacrophage assay
# Assay type: functional, organism-based
# Parameters: scale not given: in the data most compounds retested in dose-response had high values
structure (smiles),measurement,setting,value
CC(C)c1nc(CN(C)C(=O)c2cn3ccsc3n2)cs1,Percent Effect,"30.3 µM, […]",-3.628%
CC(=O)Nc1nc(CS(=O)(=O)CCCc2ccccc2)cs1,Percent Effect,"30.3 µM, […]",22.96%
CCCC(C)CS(=O)(=O)NCCc1csc(N2CCCC2)n1 (centres undefined),Percent Effect,"30.3 µM, […]",65.07%
CCC(C)CS(=O)(=O)NCCc1csc(N2CCCC2)n1 (centres undefined),Percent Effect,"30.3 µM, […]",43.99%
Cc1[nH]c2c(F)cccc2c1CC(=O)N1CCCC(N)CC1 (centres undefined),Percent Effect,"30.3 µM, […]",-7.725%
CC(=O)c1cccc(OCCCC(=O)N(C)Cc2cnn(C)c2)c1,Percent Effect,"30.3 µM, […]",-2.967%
Cc1noc([C@@]23CCO[C@@H]2CCN(S(=O)(=O)c2cccnc2)C3)n1,Percent Effect,"30.3 µM, […]",57.7%
Cc1ccccc1CC1(CO)CCCN(c2ncncc2C(C)C)C1 (centres undefined),Percent Effect,"30.3 µM, […]",60.98%
Cc1ccc(SCCN(C)C(=O)c2cn([C@H]3CC[C@@H](N)CC3)nn2)cc1,Percent Effect,"30.3 µM, […]",-26.18%
CC(Nc1nc(-c2ccncc2)nc2c1CCNC2)c1ccccc1 (centres undefined),Percent Effect,"30.3 µM, […]",41.34%
Cc1ccc(S(=O)(=O)N2CCN(CCC#N)CC2)s1,Percent Effect,"30.3 µM, […]",34.19%
CCC(=O)c1ccccc1NN1c2ccccc2C(=O)C1(C)OC (centres undefined),Percent Effect,"30.3 µM, […]",62.96%
CNS(=O)(=O)c1ccc(CNC(=O)N(CC(C)C)C(C)C)cc1,Percent Effect,"30.3 µM, […]",-6.25%
Cc1[nH]c2ccccc2c1CCNc1ncnc2c1CCNCC2,Percent Effect,"30.3 µM, […]",16.03%
O=C(CCc1ccsc1)NC1CCN(c2cccc(F)c2)CC1,Percent Effect,"30.3 µM, […]",-29.46%
CNC(=O)c1cc2c(nc1NCC1CC1)CCNCC2,Percent Effect,"30.3 µM, […]",-29.9%
CCCc1cc(C(=O)N2CCOC(c3nc(-c4cccs4)no3)C2)no1 (centres undefined),Percent Effect,"30 µM, 30.03 µM",23.21%
Cc1nc(N)ncc1C(=O)N1CCCC(CCc2ccc(F)c(F)c2)C1 (centres undefined),Percent Effect,"30.3 µM, […]",6.718%
Cc1nc(C2CCCNC2)cc(N(C)CCc2cn[nH]c2)n1 (centres undefined),Percent Effect,"30.3 µM, […]",29.46%
O=C(NCC(=O)N1CCCCC1)c1ccoc1,Percent Effect,"30 µM, 30.03 µM",-16.27%
N#Cc1cccc(C(=O)N2C[C@H]3CC[C@@H]2CN(C(=O)C2CCC2)C3)c1,Percent Effect,"30.3 µM, […]",15.5%
Cc1noc(C)c1CN(C)C(=O)Cn1c(=O)n(C)c2ccccc21,Percent Effect,"30.3 µM, […]",12.61%
Cc1cccc(-n2cc(CNc3ncnc4c3CCNCC4)cn2)c1,Percent Effect,"30.3 µM, […]",61.6%
CNc1nc(C(=O)N2C[C@H]3CC[C@@H]2CN(C2CCOCC2)C3)cs1,Percent Effect,"30.3 µM, […]",4.94%
Cc1cnn(-c2ccc(S(=O)(=O)N(C)CC(C)(CO)CO)cc2F)c1,Percent Effect,"30.3 µM, […]",-120.1%
CCn1cc(-c2cc(-c3ccn(C)c3)nc(N)c2C#N)cc1C#N,Percent Effect,"30.3 µM, […]",62.07%
Cc1nc(C2CCCNC2)cc(N(C)CCc2ccccc2)n1 (centres undefined),Percent Effect,"30.3 µM, […]",66.58%
O=C(CCOCc1ccccc1)NS(=O)(=O)N1CCOc2ccccc21,Percent Effect,"30.3 µM, […]",54.49%
COCCNc1nc(C2CCCC2)nc2c1CCNCC2,Percent Effect,"30 µM, 30.03 µM",63.78%
COc1ccc(CN2C[C@@H](CN(C)CCO)[C@@H](CO)C2)cc1Cl,Percent Effect,"30.3 µM, […]",33.72%
Cc1ccccc1C(CNc1ncnc2c1CCNC2)N(C)C (centres undefined),Percent Effect,"30.3 µM, […]",-14.27%
Cc1ccc(C)c(CSc2nnc(C(N)C(C)C)o2)c1.Cl (centres undefined),Percent Effect,"30.3 µM, […]",-13.85%
O=C(Nc1cc(C(F)(F)F)c[nH]c1=O)C1CCNCC1,Percent Effect,"30.3 µM, […]",29.22%
O=C(O)C(F)(F)F.O=C(c1cocn1)N1C[C@H]2CCC[C@@]2(COc2ccccn2)C1,Percent Effect,"30.3 µM, […]",20.04%
Cn1cc(CN2CC[C@@H]3[C@@H](CCC(=O)N3CC3CCNCC3)C2)cn1,Percent Effect,"30.3 µM, […]",16.61%
Cc1nc(CN2CCc3ncnc(-c4ccsc4)c3CC2)cs1.O=C(O)C(F)(F)F,Percent Effect,"30.3 µM, […]",54.86%
O=C(NCCc1cccs1)[C@H]1CO[C@H]2CCN(CC3CC3)C[C@H]2C1.O=C(O)C(F)(F)F,Percent Effect,"30.3 µM, […]",18.2%
CC1c2ncc(COCC3CC3)n2CCN1C.O=C(O)C(F)(F)F (centres undefined),Percent Effect,"30.3 µM, […]",11.79%
COc1ncc(-c2cc(-c3ccn(C)c3)nc(N)c2C#N)cn1,Percent Effect,"30.3 µM, […]",4.864%
c1ccc(OCCNC2CCN(c3ncccn3)CC2)cc1,Percent Effect,"30.3 µM, […]",4.504%
Fc1cccc(-c2cccc(N3CCC(NC4CCCOC4)CC3)c2)c1 (centres undefined),Percent Effect,"30.3 µM, […]",98.85%
Cc1ccccc1CC(=O)N(C)C1CCCC1,Percent Effect,"30 µM, 30.03 µM",-4.753%
Cc1noc(C)c1C(=O)N(C)C(C)c1cccnc1 (centres undefined),Percent Effect,"30.3 µM, […]",-5.434%
CCc1cc(N2CCC(NCCc3ccccc3F)CC2)nc(C)n1,Percent Effect,"30.3 µM, […]",63.92%
O=C(Nc1cccc(N2CCN(CC3CC3)CC2)c1)C1CCCO1 (centres undefined),Percent Effect,"30.3 µM, […]",25.21%
Cc1nnc(N2CCO[C@H]3[C@@H](OCc4ccccn4)CC[C@@H]32)s1.O=C(O)C(F)(F)F.O=C(O)C(F)(F)F,Percent Effect,"30.3 µM, […]",-5.183%
Cc1cc(=O)[nH]c(-n2nc(C)c(CCC(=O)Nc3nc(C)cs3)c2C)n1,Percent Effect,"30.3 µM, […]",59.04%
O=C(c1ccc(-c2ccc(O)nc2)s1)N1CCCCCC1,Percent Effect,"30.3 µM, […]",19.86%
CCN(CCO)C(=O)c1cc(Cn2c(C)nc3ccccc32)[nH]n1,Percent Effect,"30.3 µM, […]",22.11%
CCNC(=O)[C@@H]1C[C@H](N)CN1c1cc(C(F)(F)F)nc(N2CCCC2)n1,Percent Effect,"30.3 µM, […]",23.81%
Cn1cc(CN2CCC[C@]3(C[C@@H](Oc4ncccc4F)CO3)C2)cn1.O=C(O)C(F)(F)F.O=C(O)C(F)(F)F,Percent Effect,"30.3 µM, […]",62.31%
O=C(C1CCCO1)N1CCC2(CC1)COCCN(Cc1ccncc1)C2.O=C(O)C(F)(F)F.O=C(O)C(F)(F)F (centres undefined),Percent Effect,"30.3 µM, […]",14.9%
Cc1nc(CN(C)C)cc(N2CCCC(COc3ccc(F)cc3)C2)n1 (centres undefined),Percent Effect,"30.3 µM, […]",-8.427%
COc1cccc(OCC2CCCN(c3cc(C(N)=O)ccn3)C2)c1 (centres undefined),Percent Effect,"30.3 µM, […]",42.88%
COc1ccc2c(ccn2CCC(=O)O)c1,Percent Effect,"30 µM, 30.03 µM",9.834%
O=C(O)C(F)(F)F.O=C(c1cccc(Cl)c1)N1CC[C@H]2[C@H]1CCN2CC1CCOCC1,Percent Effect,"30 µM, 30.03 µM",39.19%
COCCNc1nc2c(c(NCC3CCOC3)n1)CCNCC2 (centres undefined),Percent Effect,"30.3 µM, […]",32.27%
c1cncc(-c2noc(CCNc3ncnc4c3CCNCC4)n2)c1,Percent Effect,"30.3 µM, […]",24.85%
Cc1cnc(C(=O)N2CCCC3(CCN(c4cnn(C)c4)C3=O)C2)cn1 (centres undefined),Percent Effect,"30.3 µM, […]",-31.28%
CCCOc1cccc(-c2nc3c([nH]2)CCNC3)c1,Percent Effect,"30.3 µM, […]",25.72%
CNc1cncc(C2CCCN2C(=O)CCn2ccnc2)n1 (centres undefined),Percent Effect,"30.3 µM, […]",1.152%
COc1ccc(C)cc1Nc1nc2c(C)nn(C)c2c(=O)n1C,Percent Effect,"30.3 µM, […]",54.75%
CN1CCN([C@@H]2CN(C(=O)CCOc3ccccc3)C[C@H]2O)CC1,Percent Effect,"30.3 µM, […]",23.88%
CNC(=O)C1CN(Cc2ccc(C#N)cc2F)c2ccccc2O1 (centres undefined),Percent Effect,"30.3 µM, […]",34.5%
Cl.c1ccc(CCNc2cccc(C3CCCNC3)n2)cc1 (centres undefined),Percent Effect,"30.3 µM, […]",71.14%
CC(C)(C)OC(=O)N[C@@H]1C[C@@H](O)CN(C(=O)c2cccc(F)c2)C[C@H]1O,Percent Effect,"30.3 µM, […]",29.87%
Cc1nc(S(=O)(=O)N2CCC3(CCCCC3)C2)cn1C,Percent Effect,"30.3 µM, […]",-11.17%
O=C(CNC(=O)C1CCCC1)NCc1cnn(-c2ccc(F)cc2F)c1,Percent Effect,"30.3 µM, […]",-11%
CCc1nncn1CCNC(=O)Nc1ccc(OC)c(C)c1,Percent Effect,"30.3 µM, […]",5.132%
O=C(O)C1CN(c2cncc(Cc3ccccc3F)n2)C1,Percent Effect,"30.3 µM, […]",17.92%
Cc1cncc(C(=O)N2CCC3(CC2)NC(=O)CC3c2ccccc2)c1.O=C(O)C(F)(F)F (centres undefined),Percent Effect,"30.3 µM, […]",4.194%
Cc1ccccc1C(=O)N1CC[C@H](O)[C@@H](N2CCOCC2)CC1,Percent Effect,"30.3 µM, […]",5.268%
O=c1[nH]nc(CNCc2ccc(OC34CCCN(CC3)C4)cc2)[nH]1 (centres undefined),Percent Effect,"30.3 µM, […]",39.69%
O=C(Nc1nncs1)c1ccc(O)nc1,Percent Effect,"30.3 µM, […]",16.66%
CCN1CCCC(O)(CNCc2ccncc2)C1 (centres undefined),Percent Effect,"30.3 µM, […]",-12.57%
CCn1c(N)nc2cc(C(=O)N3Cc4ccccc4C3)cnc21,Percent Effect,"30.3 µM, […]",1.909%
CCOc1ccc(C(=O)CCC(=O)N(C)Cc2noc(C)n2)cc1C,Percent Effect,"30.3 µM, […]",4.933%
OCc1c(Cl)ncn1-c1ccc(F)cc1,Percent Effect,"30.3 µM, […]",25.45%
Cc1cc(=O)[nH]c(-n2nc(C)c(CCC(=O)NCC(C)C)c2C)n1,Percent Effect,"30.3 µM, […]",15.57%
O=C1CC(c2cccnc2)c2c(c(C(=O)O)cn2-c2ccc(Cl)cc2)N1 (centres undefined),Percent Effect,"30.3 µM, […]",19.15%
Cc1noc([C@H]2C[C@@H]3CCN(C(=O)C4CCOCC4)C[C@H]3O2)n1,Percent Effect,"30 µM, 30.03 µM",-8.466%
CSc1nccc(N2CCC3(CCCN(Cc4ccc(F)cc4)C3)C2)n1 (centres undefined),Percent Effect,"30.3 µM, […]",14.67%
Cc1cn2c(n1)C(CNCC1=Cc3ccccc3OC1)CCC2 (centres undefined),Percent Effect,"30.3 µM, […]",8.139%
Cc1cn2c(n1)C(CNCC1=Cc3cc(Cl)ccc3OC1)CCC2 (centres undefined),Percent Effect,"30.3 µM, […]",69.51%
Cc1cn2c(n1)C(CNCc1ccc(C)s1)CCC2 (centres undefined),Percent Effect,"30.3 µM, […]",-5.269%
CCc1ocnc1C(=O)N1CCCC(n2nc(C)nc2C)C1 (centres undefined),Percent Effect,30 µM,15.71%
NC(=O)c1cn[nH]c1C1CCCN1C(=O)COc1ccccc1 (centres undefined),Percent Effect,"30.3 µM, […]",17.94%
CC(NC(=O)CCCc1nc(C(C)(C)C)no1)c1ccccn1 (centres undefined),Percent Effect,30 µM,-2.756%
Cc1nc(CN2C(=O)CC[C@@H]3[C@H]2CCN3C2CCOC2)cs1.O=C(O)C(F)(F)F (some centres undefined),Percent Effect,"30.3 µM, […]",-26.48%
COC(=O)C(NC(=O)C1CCCC1)c1cc(F)ccc1F (centres undefined),Percent Effect,30 µM,13.67%
COC(=O)C(NC(=O)COC1CCCC1)c1cc(F)ccc1F (centres undefined),Percent Effect,"30 µM, 30.03 µM",54.06%
COC(=O)C(NC(=O)CC(C)C)c1cc(F)ccc1F (centres undefined),Percent Effect,30 µM,17.07%
O=C1CC2(CCCCN2C(=O)c2ccsc2)CN1CC1CC1 (centres undefined),Percent Effect,"30 µM, 30.03 µM",15.53%
Cc1cnn(CC(=O)Nc2cc(-n3nnnc3C3CC3)ccc2F)c1,Percent Effect,"30.3 µM, […]",1.472%
Cc1nn(C)c2nc(N3CCCCC3c3nccs3)sc12 (centres undefined),Percent Effect,"30.3 µM, […]",21.88%
Cc1nn(C)c2nc(N3CCCCC3c3ccc(F)cc3)sc12 (centres undefined),Percent Effect,"30.3 µM, […]",66.72%
Cc1nn(C)c2nc(N3CCCC3c3nccs3)sc12 (centres undefined),Percent Effect,"30.3 µM, […]",4.253%
CCC(C)NC(=O)c1cc(Br)c2c(c1)OCCO2 (centres undefined),Percent Effect,30 µM,30.6%
Cn1nc(COc2cccnc2)c2c1CCN(Cc1ccco1)C2.O=C(O)C(F)(F)F.O=C(O)C(F)(F)F,Percent Effect,"30.3 µM, […]",17.65%
Cn1nc(COc2cccnc2)c2c1CCN(CC1CC1)C2.O=C(O)C(F)(F)F.O=C(O)C(F)(F)F,Percent Effect,"30.3 µM, […]",98.75%
COCCN1CCc2c(c(COc3cccnc3)nn2C)C1.O=C(O)C(F)(F)F.O=C(O)C(F)(F)F,Percent Effect,"30.3 µM, […]",24.9%
NC(=O)c1ccc(N2CCCCC2)c(NC(=O)c2cc(Br)ccc2F)c1,Percent Effect,"30 µM, 30.03 µM",59.99%
NC(=O)c1ccc(N2CCCCC2)c(NC(=O)c2cc(F)ccc2F)c1,Percent Effect,"30.3 µM, […]",-1.673%
NC(=O)c1ccc(N2CCCCC2)c(NC(=O)c2cc(Br)ccc2Cl)c1,Percent Effect,"30.3 µM, […]",19.23%
